FLuc modulator – firefly luciferase modulation, counter-screen for miR-21 project; 360,000 compounds, 6.9% hits; purified FLuc, Km substrates, luminescence inhibition; P08659; AID 588342; Potency, µM (series often up to 57.5 µM), inactives show top-dose activity change, negative = inhibition, most hits filed as inhibitors;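 further: plate controls were vehicle for no effect and reference inhibitor for full effect; nearly all actives have a fitted effect of over 55% in size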
Target sequence (P08659 whole entry, looked up): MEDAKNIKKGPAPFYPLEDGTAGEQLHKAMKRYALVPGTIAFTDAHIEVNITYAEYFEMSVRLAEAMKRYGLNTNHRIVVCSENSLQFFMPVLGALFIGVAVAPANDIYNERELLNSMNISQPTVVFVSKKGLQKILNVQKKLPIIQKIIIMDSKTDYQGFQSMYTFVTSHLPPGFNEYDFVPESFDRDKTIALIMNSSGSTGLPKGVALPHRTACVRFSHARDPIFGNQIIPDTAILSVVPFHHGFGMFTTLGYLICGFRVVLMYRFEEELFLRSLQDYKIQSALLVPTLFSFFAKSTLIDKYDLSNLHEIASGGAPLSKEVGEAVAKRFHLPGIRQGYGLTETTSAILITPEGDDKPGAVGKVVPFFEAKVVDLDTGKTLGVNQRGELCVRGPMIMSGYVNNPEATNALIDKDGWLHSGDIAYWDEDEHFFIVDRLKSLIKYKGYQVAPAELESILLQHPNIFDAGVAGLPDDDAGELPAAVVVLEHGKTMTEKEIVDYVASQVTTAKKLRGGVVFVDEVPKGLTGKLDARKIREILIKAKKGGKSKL
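Purified P. pyralis luciferase (10nM final) with 10uM D-luciferin and 10uM ATP (Km levels) in 50mM Tris acetate pH 7.5, 10mM Mg acetate, 0.01% Tween-20, 0.05% BSA; qHTS 6-point titration, ~60 µM downward; luminescence read.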
ELG1 genotox – genotoxicity induction in ELG1-luciferase HEK293T cells. HEK293T ELG1-luciferase reporter, luminescence, 16 h. Potency, µM (highest dose often 46 µM), inactives show top-dose activity change, positive = activation, most hits filed as activators. 330,000 compounds, 1.3% hits. AID 504466; further: % of control where 0% means no effect; nearly all actives have a fitted effect of over 60% in size
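16 hr compound incubation (37 °C, 5% CO2) of HEK293T cells carrying luciferase-tagged ELG1; luciferase then measured by ONE-Glo luminescence after 30 min at RT.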
SMN2 splice up – increases expression of the SMN2 splice variant; HEK293 SMN2-luciferase splicing reporter, luminescence, 30-36 h; 210,000 compounds, 2.8% hits; Potency, µM (top dose mostly 46.1 µM), inactives show at the highest dose activity change, positive = activation, hits mostly activators; further: % of control where 0% means no effect; nearly all actives have a fitted effect of over 55% in size
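HEK293 cells carry an SMN2 […]–luciferase reporter in which exon 7 inclusion puts luciferase in frame. Cells were plated 10-12 h before compound addition, then incubated 30-36 h at 37C. ONE-Glo luminescence was read; sodium butyrate at 4.5 mM final served as control.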
NPC1 prom act – activators of NPC1 promoter. 320,000 compounds, 2.4% hits. Potency, µM (highest dose often 9.22 µM), without a hit: top-dose activation, usual class: activators. Huh7 NPC1 promoter luciferase reporter, 24 h; further: % of control where 0% means no effect; nearly all actives have a fitted effect of over 60% in size
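Luminescence read-out of NPC1 promoter-driven luciferase in stably transfected Huh7 cells; compounds delivered in DMSO and left 24 h at 37C, 5% CO2, qHTS titration format.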
Rab9 promoter act – activators of Rab9 promoter. AID 485297. Potency, µM (series often up to 9.22 µM), without a hit: at the top dose activation, negative = inhibition, most hits filed as activators. 320,000 compounds, 2.8% hits. Huh7 Rab9 promoter-luciferase reporter, luminescence, 24 h; further: % of control where 0% means no effect; nearly all actives have a fitted effect of over 60% in size
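Huh7 cells stably carrying a Rab9 promoter-luciferase reporter, 1500 cells per well in OP-MEM I with 10% FBS, treated with compound 24 hours at 37C. Luciferase activity read by luminescence after 10 minutes with Amplite reagent.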
Starred values were filed as active, the others as inactive; ? = inconclusive; / = no result shown; [ ] = remark or other dose. In the library only some 7.5% were active in any assay of this set; here they are far more common. The call rests on the fitted dose curve; in most records, active means well fitted curve in the direction sought with a large enough effect; inconclusive means small, poorly fitted or top-dose-only effect, or another doubt; inactive means no such curve, though single readings can be large; an effect the other way counts as inactive or inconclusive. Potency means the concentration at half of the fitted maximal effect.

SMILES | FLuc modulator | ELG1 genotox | SMN2 splice up | NPC1 prom act | Rab9 promoter act
COc1ccc2oc(=O)c(C(=O)Nc3ccccc3C)cc2c1 | 1.7µM* | ? | / | 3.2µM* | 3.2µM*
O=C(c1ccco1)N1CCN(C(=O)c2cn(-c3ccccc3)nc2-c2ccc(F)cc2)CC1 | 4.8µM* | 5% | / | 5% | 12%
CC1(C)CNC(=O)c2sc(NC(=O)c3ccccc3)nc2C1 | ? | 16% | 11µM* | ? | ?
CC(C)(C)n1ncc2c(=O)n(Cc3cccc(Cl)c3Cl)cnc21 | -12% | / | / | / | /
c1ccc2cc(-c3cc4ccccn4c3)ccc2c1 | 0.85µM* | 3.7µM* | 11µM* | 3.2µM* | 3.2µM*
Clc1ccc(-c2nc(C3CCCCC3)no2)cc1 | 4.8µM* | 12% | ? | 3.2µM* | 3.2µM*
CCN(C(=O)CSc1nc(-c2cccs2)nc2ccccc12)C1CCS(=O)(=O)C1 (centres undefined) | / | -2% | / | -1% | -1%
NC(=S)N/N=C/c1ccccc1 | 0% | 1% | 22% | 1% | -10%
C=CCOC(=O)N[C@@H](c1ccccc1)[C@@H](C)[N+](=O)[O-] | / | / | 6% | / | /
Cn1c(SCC(=O)Nc2ccc(N3CCOCC3)cc2)nnc1-c1ccco1 | 17µM* | 1% | / | -4% | 2%
CC(C)(C)C(=O)Nc1cccc(S(=O)(=O)NC2=NCCC2)c1 | -1% | 0% | / | -1% | -4%
Cc1ccccc1SCC(=O)OCC(=O)NCCNC(=O)COC(=O)CSc1ccccc1C | 8% | 1% | / | -3% | -4%
COc1ccc(N=N/C(=C\O)C(=O)c2ccco2)cc1 | 24µM* | -4% | 3% | 21% | 7%
CC(=O)CSc1ncnc2c1cnn2-c1ccccc1 | 7.6µM* | ? | 11µM* | 1.3µM* | 1.1µM*
CCOC(=O)c1sc(NC(=O)c2ccc(=O)[nH]c2)nc1C | ? | 20% | / | 2% | -16%
Cc1ccnc2nc(C(=O)Nc3nc4ccccc4s3)nn12 | 11µM* | ? | / | 1µM* | 2.8µM*
Nc1cccc2c1C(=O)N(C(=O)/C=C/c1cccc(Br)c1)C2=O | ? | 8% | / | -8% | -8%
CCC(=O)Nc1cc(OC)c(NC(=O)c2ccccc2)cc1OC | -3% | -6% | ? | -1% | -1%
Cc1sc(C(=O)Nc2ccc3ccccc3c2)cc1CC(=O)O | 9.5µM* | 15% | ? | ? | ?
O=C(Cc1cccs1)Nc1nnc(SCC(=O)N2CCCCC2)s1 | 1% | -7% | 23% | -1% | -2%
Nc1ccc(/C=C/C(=O)c2ccco2)cc1 | 6µM* | ? | 14% | 14% | ?
CC(=O)NCCC1CCCCN1C(=O)c1cc(COc2cc(C)ccc2C)on1 (centres undefined) | 17µM* | 16µM* | / | 3.5µM* | 2.2µM*
CC(C)CN(CCCNC(=O)c1cc(-c2cccs2)nc2ccccc12)CC(C)C | -6% | / | 2% | / | /
N#Cc1ccccc1NC(=O)COc1ccc2c(c1)OCO2 | 21µM* | ? | / | 4µM* | 3.5µM*
Cc1cccc(OCC(=O)Nc2ccc3c(C)cc(=O)oc3c2)c1 | 2% | 8% | -2% | -1% | -3%
SMILES | FLuc modulator | ELG1 genotox | SMN2 splice up | NPC1 prom act | Rab9 promoter act
O=[N+]([O-])c1ccccc1COc1ccc(Cl)c2cccnc12 | 0.54µM* | 1.6µM* | / | 0.63µM* | 0.28µM*
Cc1ccc(NC(=O)Nc2ccc3c(c2)OCO3)nc1 | 6.7µM* | ? | 13µM* | 3.2µM* | 2.5µM*
O=C(O)c1ccc(-n2cccc2/C=C2/NC(=O)N(c3ccccc3)C2=O)cc1 | -18% | -3% | / | -6% | 1%
COC(=O)c1ccc(N=NNc2cccc(Br)c2)cc1 | 7.6µM* | ? | 5µM* | 1.3µM* | 1.3µM*
CCCn1c(C)cc(C(=O)COc2ccc(C)nc2[N+](=O)[O-])c1C | ? | 14% | / | 4% | 18%
COc1cccc(-c2cc(C(=O)Nc3ccncc3)c3ccccc3n2)c1 | 17µM* | -13% | / | -1% | -2%
Cc1ccnc(-n2c(C)cc(/C=N/NC(=O)COc3cccc4cccnc34)c2C)c1 | 13µM* | -2% | / | 1% | -3%
C/C(=N\NC(=O)c1ccc(C(=O)N/N=C(\C)c2ccco2)o1)c1ccco1 | ? | -4% | / | -3% | -1%
CC(=O)OCOC(c1ccc2ccccc2c1)P(=O)(OCOC(C)=O)OCOC(C)=O (centres undefined) | / | / | -22% | / | /
O=C(NNC(=O)c1ccc2nonc2c1)Nc1ccc(Cl)cc1 | -12% | 0% | / | 2% | -1%
CCCCC(=O)Nc1cc(-c2nc3ccccc3o2)ccc1OC | -11% | / | 7% | / | /
Cc1ccc(CN2CCN(CC(=O)N/N=C/c3ccc(C)o3)CC2)cc1 | -1% | ? | / | 1% | 2%
Cc1cccc(OCCN2C(=O)c3ccccc3C2=O)c1 | 24µM* | ? | 19% | 27% | 3.5µM*
Cc1ccc(-c2cc(N)n(Cc3ccc(Cl)cc3)n2)cc1 | ? | -4% | -47% | -14% | -16%
Cc1ccc2c(CC(=O)Nc3ccc(S(=O)(=O)N4CCCCC4)cc3)coc2c1C | 1% | / | 6% | / | /
Cn1nnnc1SCC(=O)c1ccco1 | 8% | 1% | -23% | 1% | 0%
CCN(CC)c1ccc(-c2nn3c(-c4n[nH]c5c4CCC5)nnc3s2)cc1 | 21µM* | 1% | 4% | -9% | -13%
CCOc1ccccc1OCCn1nc2ccccc2n1 | 2% | 7% | / | 3% | -1%
COC(=O)Cn1c(=NC(=O)c2cccc(OC)c2)sc2cc(OC)ccc21 | 3µM* | -1% | -8% | 12% | 11%
COc1cc(C(=O)N2CCN(c3ccc(Nc4ccccc4)nn3)CC2)cc(OC)c1OC | -9% | / | / | / | /
CCCc1nc(SCC(=O)c2ccc(F)cc2)c2ccccc2n1 | ? | -7% | -40% | -7% | -2%
Cc1ccc2cc(CCNC(=O)c3ccco3)c(=O)[nH]c2c1 | 19µM* | 18% | 10µM* | ? | 2.5µM*
Cc1ccc(-c2cc(C(=O)Nc3cnn(C(C)C)c3)no2)cc1 | ? | -1% | / | 13% | 9%
Cc1ccc(-c2c3c(=O)n(C)c(=O)n(C)c3c3c(C)nc4ccccc4n23)cc1 | -7% | / | -3% | / | /
O=C(c1cnccn1)N1CCC[C@@]2(CCN(C(c3ccccc3)c3ccccc3)C2)C1 | / | / | -13% | / | /
SMILES | FLuc modulator | ELG1 genotox | SMN2 splice up | NPC1 prom act | Rab9 promoter act
O=C(NC1CCCCCC1)c1c(O)c2ccccc2[nH]c1=O | 2.7µM* | ? | 3% | 1µM* | ?
CC(C)NC(=O)C(c1ccc(F)cc1)N(C(=O)CCC(=O)Nc1ccccn1)c1cccc(F)c1 (centres undefined) | 0% | -2% | / | 1% | 5%
CCOC(=O)C1(CCc2ccccc2)CCN(C2Cc3ccccc3C2)CC1 | 15µM* | -21% | / | ? | ?
O=c1oc(Nc2ccccc2F)nc2ccccc12 | 9.5µM* | ? | / | ? | ?
CC1(C)CCCC2(C)C3C(O)CC2(C)C(O)C31 (centres undefined) | / | / | -2% | / | /
CC(C)C(=O)Nc1cccc(NC(=O)CCN2C(=O)c3ccccc3S2(=O)=O)c1 | 0% | -2% | 5% | 0% | 1%
Cc1ccc(-c2cc(C(=O)N3CCCC3)c3ccccc3n2)s1 | 5.4µM* | 15% | / | 18% | 4%[1.84 µM]

Source: PubChem
